Source: PubChem (several laboratories)
Shown are actives, neighbours in structure and some others; about 2.2% of the full set was active somewhere.
APP 5UTR inh: APP translation inhibition. SH-SY5Y APP 5'UTR-luciferase reporter, luminescence. inhibition, % at 2 µM. 190,000 tested, 0.82% active. AID 1285;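 active = inhibition above a set limit, derived from the sample mean plus 3 SD, cut at about 45% in these data; inconclusive = one replicate passes the limit while the other fails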
KLF5 inhibitor: inhibitors of KLF5 expression; DLD-1 KLF5 promoter-luciferase reporter, luminescence; inhibition, % at 5 µM; 290,000 tested, 0.23% active;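 active = inhibition above a per-plate limit of that plate's mean compound inhibition plus 3 SD, cut at about 60% in these data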;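 also: 0% = DMSO wells and 100% = LY294002 at 200 µM; higher means less KLF5 promoter-driven luciferase light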
BaF3 tox: reduces parental Ba/F3 cell viability, JAK2V617F counter-screen; CellTiter-Glo ATP luminescence; inhibition, % at 5.6 µM; 220,000 tested, 1.1% active; AID 1486;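 active = inhibition above a per-campaign cutoff, the mean inhibition of all tested compounds plus 3 SD, cut at about 27% in these data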;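 also: 0% = DMSO wells and 100% = JAK Inhibitor I control wells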
Ba/F3 V617F tox: loss of viability in JAK2V617F-driven Ba/F3 cells. inhibition, % at 5.6 µM. Ba/F3 EpoR-JAK2V617F viability, ATP luminescence. 220,000 tested, 1.1% active;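 active = inhibition above the campaign mean plus 3 SD over all tested compounds, cut at about 24% in these data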;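 also: cytokine-independent growth of Ba/F3 cells driven by EpoR plus mutant JAK2; 0% = DMSO-treated cells and 100% = JAK inhibitor I control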
aSyn UTR inh: MLPCN primary screen, SNCA 5' untranslated region. alpha-synuclein 5'UTR reporter, inhibitor activity. inhibition, % (tested at 7.5 µM). 300,000 tested, 0.82% active. AID 1813; in the data active = inhibition above about 60%; inconclusive = no clear call, values can overlap the other calls;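 also: H4 neuroglioblastoma cells stably carrying SNCA 5'UTR luciferase fusion; 0% = DMSO wells and 100% = positive control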
IEC-6 cytotox: IEC-6 cytotoxicity, counter-screen for KLF5 inhibitors; luminescence viability; inhibition, % at 5 µM; 290,000 tested, 0.78% active;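 also: 0% = plate median of test compound wells and 100% = cytotoxic reference compound wells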
IEC-6 cytotox cf: IEC-6 cytotoxicity, confirmation assay | IEC-6 rat intestinal epithelial viability, luminescence | 1,900 tested, 63% active | inhibition, % at 5 µM | shares compounds with IEC-6 cytotox;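 also: 0% = vehicle and 100% = reference cytotoxic drug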
Active calls of the source: *; ? = inconclusive; . = no result given. Rule as the data show it, unless noted: active = inhibition above about 22%; inactive = the rest.

SMILES	APP 5UTR inh	KLF5 inhibitor	BaF3 tox	Ba/F3 V617F tox	aSyn UTR inh	IEC-6 cytotox	IEC-6 cytotox cf
Cc1cc(C)n2nc(SCn3nnc4ccccc4c3=O)nc2n1	-7	-6	0	-3	10	4	.
Cc1ccccc1NS(=O)(=O)c1ccc(N2CCCC2=O)cc1	74*	55	72*	85*	49	55*	44*
COc1ccc(C(=O)N2CCN(c3ccc([N+](=O)[O-])c(NCCc4ccc(OC)c(OC)c4)c3)CC2)cc1	18	-20	12	6	16	1	.
COc1ccc(-c2ccc(CCC(=O)O)n2-c2ccccc2OC)cc1	.	36	.	.	-45	41*	-3
COc1ccc(/C=N/NC(=O)c2ccccc2Cl)cc1CSc1nc2ccccc2s1	6	26	3	-2	28	16	.
O=C(NC12CC3CC(CC(C3)C1)C2)c1ccc([N+](=O)[O-])o1	.	15	.	.	-200	66*	25*
O=C(Nc1ccc(NC(=O)c2ccc([N+](=O)[O-])o2)cc1Cl)c1ccco1	.	-15	.	.	-173	101*	27*
O=C(Cc1ccccc1)NN1C(=O)c2ccccc2C1=O	-12	2	6	1	17	0	.
COc1ccc(S(=O)(=O)Nc2c(C(=O)O)[nH]c3ccc(OC)cc23)cc1	.	-17	.	.	-1	1	.
CCOC(=O)C1CCN(S(=O)(=O)c2cccc3nonc23)CC1	-7	-9	5	1	15	-2	.
O=C(Nc1ncc(Cc2ccccc2)s1)c1cccs1	-194	-172	12	1	21	3	.
O=C(c1c(Cl)nc2sccn12)N1CCN(c2cccc(Cl)c2)CC1	94*	53	76*	78*	34	63*	44*
O=C(Nc1ccc(Br)cc1)c1cccc(-n2cnnn2)c1	.	-28	.	.	-18	-1	.
O=[N+]([O-])c1cccnc1S(=O)(=O)c1ccccc1	.	20	.	.	-7	41*	9
CCOC(=O)C1C(=O)NC(c2ccccc2)=NC1c1ccccc1 (configuration not stated)	-2	-2	3	-2	-1	-6	.
CCOCC(O)CNc1ccccc1 (configuration not stated)	1	-8	8	0	2	1	.
O=C(Nc1cc(=O)[nH]c(=O)[nH]1)c1cc(Cl)ccc1Cl	.	45	.	.	-65	45*	14
CSc1nccc(-c2nn(-c3ccc(C)cc3)ccc2=O)n1	21	10	76*	75*	37	51*	39*
CC1CCN(Cc2ccc(-c3nnn(CC(=O)Nc4ccccc4Cl)n3)cc2)CC1	3	5	3	-2	-3	34*	26*
Cc1c(NC(=O)c2ccc([N+](=O)[O-])o2)cccc1-c1nc2ncccc2o1	.	14	.	.	-228	100*	22
CCn1ncc(/C=N/N=C2\CCC3C4CCc5cc(O)ccc5C4CCC23C)c1C (configuration not stated)	5	-6	3	2	-4	1	.
O=c1c2ccccc2nc(SCCN2CCCCC2)n1CCc1ccccc1	12	-11	12	8	-50	22*	9
COCCNc1c2c(nc3c(-c4ccccc4)c(C)nn13)CCCC2	11	-11	8	1	37	-2	.
CCc1ccccc1Nc1ncnc2ccccc12	.	-39	.	.	-7	0	.
CCOc1ccc(N(C(=O)c2snc(C(N)=O)c2N)C(CC)C(=O)NC2CCCC2)cc1 (configuration not stated)	.	3	.	.	20	-7	.
O=C(Nc1ccc(Oc2ccc(NC(=O)Nc3ccccc3Cl)cc2)cc1)Nc1ccccc1Cl	.	1	1	-2	-6	15	-2
COc1cccc2sc(Nc3nnc(-c4cccs4)o3)nc12	-71	-8	10	11	41	69*	59*
